# From PubChem BioAssay
# Assay: JC-1 mitochondrial signal, unstimulated HepG2 cells – cell-based, JC-1 fluorescence, 24 h, 100 nL compound, profiling panel (AID 1167); further: test concentration not given here
# Settings: HepG2 mitochondrial potential, higher = more signal
row,SMILES,z-score
1,COCCOC(=O)N1C(=O)[C@@]2(c3cc(C#CC4(O)CCCCCC4)ccc31)[C@H](C(=O)N1CCN(c3ncccn3)CC1)[C@H]1C(=O)O[C@H](c3ccccc3)[C@H](c3ccccc3)N1[C@@H]2c1ccc(OCCO)cc1,-0.866
2,CS(=O)(=O)CCOC(=O)C1=CC(CCCO)=CC(c2cccs2)N(Cc2cccc(OC(F)(F)F)c2)C=C1C(=O)OCCS(C)(=O)=O (centres undefined),0.423
3,N#Cc1ccc(NN2C(C(O)c3cc(C(F)(F)F)cc(C(F)(F)F)c3)C=CC3C(=O)N(c4ccccc4)C(=O)C32)cc1 (centres undefined),-2.78
4,COC(=O)C1(C)C=C2C(=C(c3ccccc3)C(=O)C2C)CN1 (centres undefined),-1.68
5,COC(=O)CC=C[C@H](C)[C@@H](OCc1ccccc1Br)C(C)C,0.744
6,CC(=O)OC[C@H]1O[C@H](CCON=C[C@@H](C)[C@H](OCc2ccccc2)C(C)C)C=C[C@@H]1OC(C)=O,-1.26
7,CC(CCN1CCCCc2nc(C)c(C)cc21)=NOC(C)CN1CCCCc2nc(C)c(C)cc21 (centres undefined),3.61
8,CCN1C(=O)[C@H]2[C@H]3[C@H](O)[C@H](O)CC(=NOCc4ccccc4)[C@@H]3CC[C@H]2C1=O,0.402
9,CC(=O)OC[C@H]1O[C@H](CCON=C(C)CCN2CCc3nc(-c4ccccc4)c(-c4ccccc4)cc3C2)C=C[C@@H]1OC(C)=O,-0.273
10,CN(C)CCCNC(=O)[C@@H]1c2ccccc2C(=O)N(Cc2cc(F)cc(C(F)(F)F)c2)[C@H]1c1ccc(CO)cc1,1.3
11,CC(CCC(=O)OC[C@H]1O[C@H](C#Cc2ccccc2)C=C[C@@H]1Oc1ccc(C)cc1)=NOC[C@@H](O)[C@H]1O[C@@H]2OC(C)(C)O[C@@H]2[C@H]1O,-0.791
12,CC(C)N1CC=CC23O[C@@H]4C=CCCOC(=O)C4[C@H]2C(=O)N(CCCCCCO)[C@@H]3C1=O (some centres undefined),0.614
13,O=C1[C@H]2[C@H]3[C@H](O)[C@H](O)CC(=NOC[C@@H](O)COCc4ccco4)[C@H]3CC[C@H]2C(=O)N1C1CCCCC1,-0.322
14,CO[C@@H]1COC(=O)CCC[C@@H](C)[C@H](OC)COC(=O)CCC[C@H]1C,-0.075
15,O=C1NC(=O)C2C1C=CC(C(O)Cc1ccccc1)N2Nc1ccccn1 (centres undefined),0.0266
16,CC(C)(C)OC(=O)CC[C@]1(C(=O)NCc2ccccc2)N=C(c2ccc(OCCCO)cc2)O[C@H]1c1ccccc1,0.956
17,CC(C)(C)OC(=O)CC[C@]1(C(N)=O)COC(c2ccc(OCCCO)cc2)=N1,-0.143
18,CC(C)CON=C1C[C@@H](O)[C@@H](O)[C@@H]2[C@@H]3C(=O)N(Cc4ccccc4)C(=O)[C@@H]3CC[C@@H]12,0.173
19,C=CCOC(=O)[C@H]1[C@@H]2C(=O)O[C@@H](c3ccccc3)[C@@H](c3ccccc3)N2[C@@H](c2ccc(OCCOC(=O)[C@H]3C[C@H]4C(=O)N[C@@H](Cc5ccccc5)C(=O)N4[C@H]3c3ccc(O)cc3)cc2)[C@]12C(=O)Nc1ccccc12,-1.47
20,O=C1[C@H]2[C@H]3[C@H](O)[C@H](O)CC(=NOCc4ccccc4)[C@H]3CC[C@H]2C(=O)N1c1ccc(F)cc1F,0.577
21,COC(=O)C1=C(C)[C@@H](O)[C@@H](C)[C@H](c2c(OC)c(OC)c(C)c(OC)c2OC)O1,-0.206
22,COC(=O)[C@@]1(Cc2ccc(OC)cc2)[C@H]2c3cc(C(=O)N4CCCC4)n(Cc4cc(F)c(F)c(F)c4)c3C[C@H]2CN1C(=O)c1ccccc1,1.31
23,CC(CCC(=O)OC[C@H]1O[C@H](C#Cc2ccccc2)C=C[C@@H]1Oc1ccc(C)cc1)=NO[C@@H](C)c1cn([C@H](CO)Cc2ccccc2)nn1,0.453
24,CC(C)NC(=O)[C@@]1(c2ccc([N+](=O)[O-])cc2)CC(=O)N(CC23CC4CC(CC(C4)C2)C3)[C@@H]1c1ccc(CO)cc1I,0.421
25,COC(=O)[C@H](C)NC(=O)CCC1CC(OC(=O)NCCc2ccc(F)cc2)CC2(CCCC(COC(=O)NCCc3ccc(Cl)cc3)O2)O1 (some centres undefined),0.341
26,C=C(CCCC)C(=O)CC[C@@H](OC(C)=O)c1cccc(OCCO)c1,-0.974
27,CCOC(=O)[C@H](CC(C)C)NC(=O)CCC1CC(OC(=O)NCc2cccc3ccccc23)CC2(CCCC(COC(=O)NCCc3ccccc3OC)O2)O1 (some centres undefined),0.602
28,CCCCCN1CC=CC23O[C@@H]4C=CCOC(=O)[C@@H]4[C@H]2C(=O)N(C(CO)C(C)C)[C@@H]3C1=O (some centres undefined),-0.794
29,CCOC(=O)[C@H](CC(C)C)NC(=O)CCC1CC(OC(=O)NCc2cccc3ccccc23)CC2(CCCC(COC(=O)NCCN3CCOCC3)O2)O1 (some centres undefined),-0.084
